Reference: ChEMBL document CHEMBL3988442, “University of Dundee, Small-Polar-MMV Screening Library” (2021)

What was measured:
[1] = biological target: T1, Aspartate--tRNA(Asp/Asn) ligase (Mycobacterium tuberculosis (strain ATCC 25618 / H37Rv)) (UniProt P9WFW3); experiment: Assay for Asp RNA synthetase-1 from Mycobacterium tuberculosis; format: functional; parameters: scale not given: direction of the effect not stated beside the values; details: 30 µM; also: in the data most compounds retested in dose-response had high values
T1 sequence (whole entry): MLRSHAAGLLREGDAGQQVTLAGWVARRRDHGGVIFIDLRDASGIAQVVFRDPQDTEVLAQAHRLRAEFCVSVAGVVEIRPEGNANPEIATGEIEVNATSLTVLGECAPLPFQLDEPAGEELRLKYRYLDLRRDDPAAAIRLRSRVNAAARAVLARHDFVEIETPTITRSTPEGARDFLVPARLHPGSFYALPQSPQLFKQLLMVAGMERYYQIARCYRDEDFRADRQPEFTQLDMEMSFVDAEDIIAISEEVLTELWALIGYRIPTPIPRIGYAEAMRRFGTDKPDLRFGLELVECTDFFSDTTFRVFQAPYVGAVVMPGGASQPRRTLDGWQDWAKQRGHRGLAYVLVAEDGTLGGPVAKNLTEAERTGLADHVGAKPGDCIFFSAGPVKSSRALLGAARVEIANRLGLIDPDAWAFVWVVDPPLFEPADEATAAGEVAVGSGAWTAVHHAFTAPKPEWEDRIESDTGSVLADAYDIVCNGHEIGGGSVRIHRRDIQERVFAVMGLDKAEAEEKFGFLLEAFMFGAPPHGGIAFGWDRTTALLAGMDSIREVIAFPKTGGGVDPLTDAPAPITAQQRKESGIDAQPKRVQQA

[2] = biological target: Shiga toxin 2 (Escherichia coli O157:H7) (UniProt P09385+P09386); experiment: E. coli 0.157:H7 Shiga Toxin SOP - stx2 screening assay; format: functional; parameters: scale not given: direction of the effect not stated beside the values; details: 30 µM

Question: With CC(C)c1cc2c(O)nc(CSCC(=O)O)nc2s1 as the molecule, how does the Percent Effect [1] read?
Answer: -0.29%

Question: And the Percent Effect [2]?
Answer: -12.1%

Question: What does the source list for CNC(=O)CS(=O)(=O)Cc1coc(-c2ccc(OC)cc2)n1?
Answer: Percent Effect [1]: -0.993%; Percent Effect [2]: -5.58%

Question: For O=C1CCCc2nccc(-c3ccccc3)c21, which Percent Effect [1] is on record?
Answer: 1.6%

Question: And the Percent Effect [2]?
Answer: -14.1%

Question: Which Percent Effect [1] does the source give for COCCNC(=O)[C@H]1C[C@@H]2CCN(Cc3ccoc3)C[C@H]2O1 here?
Answer: 3.35%

Question: And the Percent Effect [2]?
Answer: -3.8%

Question: OC(COc1ccccc1)CN1CCc2c(ncn2C2CC2)C1 (centres undefined) was tested. Which Percent Effect [1] did it give?
Answer: -7.92%

Question: And the Percent Effect [2]?
Answer: -25.6%

Question: Which Percent Effect [1] does the source give for Cc1nccn1-c1cccc(C2CCCN2S(=O)(=O)c2cn(C)cn2)n1 (centres undefined) here?
Answer: 12.1%

Question: What about the Percent Effect [2] of the same molecule?
Answer: 45.9%

Question: Which Percent Effect [1] does the source give for Cc1ccccc1CN1CCC(NCC2CNc3ccnn3C2)CC1 (centres undefined) here?
Answer: 0.127%

Question: What about the Percent Effect [2] of the same molecule?
Answer: -38.1%

Question: With COc1ccc(CN2C[C@@H](OCc3csc(C)n3)[C@H]3COC[C@H]32)cc1 as the molecule, how does the Percent Effect [1] read?
Answer: -1.16%

Question: What about the Percent Effect [2] of the same molecule?
Answer: -12.3%

Question: Which Percent Effect [1] does the source give for CCN1CC(C(=O)NC(C)(C)CC(C)(C)C)CC1=O (centres undefined) here?
Answer: 2.27%

Question: And the Percent Effect [2]?
Answer: -6.14%

Question: What does the source list for Cn1cnnc1C1CCCN(C(=O)NCCOc2ccccc2)C1 (centres undefined)?
Answer: Percent Effect [1]: -4.29%; Percent Effect [2]: -30.2%

Question: CC(C)OCc1ncn2c1CN(Cc1ccc(F)cc1)CCC2 was tested. Which Percent Effect [1] did it give?
Answer: -1.67%

Question: What about the Percent Effect [2] of the same molecule?
Answer: 3.71%

Question: Which results are given for COc1ccccc1[C@@H]1CN(C(=O)c2csc(C)n2)C[C@H]1C(=O)O?
Answer: Percent Effect [1]: 2.17%; Percent Effect [2]: -9.43%

Question: What does the source list for CC(=O)N1C[C@@H](c2ccsc2)[C@@H]2CN(Cc3ccccc3)CC[C@@H]21?
Answer: Percent Effect [1]: 2.13%; Percent Effect [2]: -20.6%

Question: With COc1ccccc1CC(=O)N1CCC(NCc2cc[nH]c2)CC1 as the molecule, how does the Percent Effect [1] read?
Answer: -2.74%

Question: And the Percent Effect [2]?
Answer: -11.8%

Question: How did the Percent Effect [1] turn out when CCc1ccc(CNC(=O)N2CCN(Cc3cc(C)no3)CC2)s1 was run?
Answer: 12%

Question: What about the Percent Effect [2] of the same molecule?
Answer: 27%

Question: With CCC1c2ccsc2CCN1C(=O)NCc1cc[nH]n1 (centres undefined) as the molecule, how does the Percent Effect [1] read?
Answer: -1.83%

Question: What about the Percent Effect [2] of the same molecule?
Answer: -35%

Question: What does the source list for COc1cccc(COCC(=O)N2CCCC(n3ccnc3)C2)c1 (centres undefined)?
Answer: Percent Effect [1]: -3.41%; Percent Effect [2]: 23.8%
